# From article PMC4336329 (PLoS ONE, 2015)
# Hit rate of the full screen: of about 310,000 compounds, about 14,000 (4.5%) showed an effect of 50% or more. Effects have a minus sign here. The entries come from a sample that favours strong results as a whole.
# Target: human ether-à-go-go-related gene (hERG) potassium channel (human, UniProt Q12809)
# Assay: primary screen, population patch clamp on CHO cells stably expressing hERG; higher = less effect of the substance
# 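Further: peak tail current of the secondary pulse compared with the same well before compound.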
# Sequence of human ether-à-go-go-related gene (hERG) potassium channel (Q12809 whole entry, looked up): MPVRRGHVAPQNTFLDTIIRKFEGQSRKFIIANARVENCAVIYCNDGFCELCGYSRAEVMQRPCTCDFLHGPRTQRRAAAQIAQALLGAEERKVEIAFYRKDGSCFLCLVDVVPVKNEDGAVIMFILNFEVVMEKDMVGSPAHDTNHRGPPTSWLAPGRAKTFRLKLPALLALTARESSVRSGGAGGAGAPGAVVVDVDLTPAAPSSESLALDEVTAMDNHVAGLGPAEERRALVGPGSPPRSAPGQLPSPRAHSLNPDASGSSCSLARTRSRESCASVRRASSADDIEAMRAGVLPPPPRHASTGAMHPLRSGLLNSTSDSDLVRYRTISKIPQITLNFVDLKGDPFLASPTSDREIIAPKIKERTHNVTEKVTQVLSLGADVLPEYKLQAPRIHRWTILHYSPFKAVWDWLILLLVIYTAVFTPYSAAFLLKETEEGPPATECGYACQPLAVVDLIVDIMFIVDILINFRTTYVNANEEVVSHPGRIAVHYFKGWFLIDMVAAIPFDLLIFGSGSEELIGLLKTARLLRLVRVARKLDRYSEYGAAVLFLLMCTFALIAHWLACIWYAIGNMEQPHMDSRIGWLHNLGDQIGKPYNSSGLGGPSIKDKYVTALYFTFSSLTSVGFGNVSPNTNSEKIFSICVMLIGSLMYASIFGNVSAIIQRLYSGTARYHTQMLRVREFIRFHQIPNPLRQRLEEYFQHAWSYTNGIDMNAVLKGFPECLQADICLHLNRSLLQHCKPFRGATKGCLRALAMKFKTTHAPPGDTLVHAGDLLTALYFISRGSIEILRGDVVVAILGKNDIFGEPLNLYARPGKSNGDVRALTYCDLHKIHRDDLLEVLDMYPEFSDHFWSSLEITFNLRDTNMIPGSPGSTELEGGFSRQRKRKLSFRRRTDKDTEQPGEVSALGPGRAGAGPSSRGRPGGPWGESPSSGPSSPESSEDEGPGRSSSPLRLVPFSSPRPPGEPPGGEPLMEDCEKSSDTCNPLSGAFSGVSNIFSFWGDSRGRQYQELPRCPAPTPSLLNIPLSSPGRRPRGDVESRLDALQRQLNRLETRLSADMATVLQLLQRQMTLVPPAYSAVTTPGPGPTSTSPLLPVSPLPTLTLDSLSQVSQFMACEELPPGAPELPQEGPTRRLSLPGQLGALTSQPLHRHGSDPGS
row,Structure (SMILES),"hERG current change (%, negative = inhibition) at 10uM"
1,Br.N=c1n(CC(=O)c2ccc([N+](=O)[O-])cc2)c2ccccc2n1Cc1ccccc1,-70.1%
2,COc1ccc(-n2nc(C(=O)NCC(=O)NCCCN3CC(C)CC(C)C3)c3ccccc3c2=O)cc1OC (centres unmarked),-34%
3,CCCSc1nsc(NC(=O)C(c2ccccc2)c2ccccc2)n1,19.3%
4,COc1ccc(OCCCCN(C)Cc2ccccc2)cc1.O=C(O)C(=O)O,-45.7%
5,CC1CC(C)CN(CCCNC(=O)Cn2ncn3cccc3c2=O)C1 (centres unmarked),-3.29%
6,CCN(Cc1ccccc1OC)CC1CCCN(CCc2cccc(OC)c2)C1 (centres unmarked),-43.6%
7,O=C(NN1C(=O)C2C3c4ccccc4C(c4ccccc43)C2C1=O)c1ccc(Cl)cc1 (centres unmarked),-8.19%
8,CCOc1ccc(N2CC(C(=O)Nc3c(C)n(C)n(-c4ccccc4)c3=O)CC2=O)cc1 (centres unmarked),22.6%
9,Cc1nc2ccc([N+](=O)[O-])cc2c(=O)n1Cc1ccc([N+](=O)[O-])cc1,-76.8%
10,O=C(CCCNS(=O)(=O)c1cccs1)N1CCN(c2cccc(Cl)c2)CC1,-56.9%
11,Cn1ncc2c(Nc3ccc([N+](=O)[O-])cc3)nc(Cl)nc21,18.9%
12,CCn1cc(C(=O)NCC2CCCO2)c(=O)c2cc(S(=O)(=O)N(C)C3CCCCC3)ccc21 (centres unmarked),-31.6%
13,CN(C)CCc1nn[nH]n1,-0.456%
14,CCN(CC)CCCN(C(=O)c1ccc(OC)cc1)c1nc(-c2ccc(OC)cc2)cs1,-73.7%
15,Cc1sc2nnn(CC(=O)N3CCN(C(=O)c4ccco4)CC3)c(=O)c2c1C,-32.4%
16,Cn1cc(C(=O)c2ccc(Cl)cc2)cc1-c1nc2ccccc2n1C,-47.9%
17,CN(CC(O)COCc1ccc2c(c1)OCO2)C1CCCCC1.Cl (centres unmarked),-20.6%
18,CC1CCCCN1CCCNC(=O)c1ccc2nc(N3CCCCC3)sc2c1 (centres unmarked),-22.8%
19,C=CCN1C2CCCC1CC(NC(=O)Nc1cc(C)cc(C)c1)C2 (centres unmarked),-51.8%
20,Br.Cc1csc(=Nc2ccccc2)n1C,-2.07%
21,N#Cc1ccc(OCCN2CCc3ccccc3C2)cc1,-45.2%

row,Structure (SMILES),"hERG current change (%, negative = inhibition) at 10uM"
1,CCO[C@@H]1OC(C(=O)N2CCN(Cc3ccc4c(c3)OCO4)CC2)=C[C@H](C2CCCCC2)[C@H]1CCCO,-17.8%
2,CCn1nc(C)c(CN2CCc3c([nH]c4ccccc34)C2c2ccc(F)c(OC)c2)c1C (centres unmarked),-48.2%
3,Cc1cccc(S(=O)(=O)N2CCN(Cc3ccc4c(c3)OCO4)CC2)c1,-35.2%
4,CCN1CCN(c2nc3ccccc3nc2C(C#N)C(=O)OCc2ccccc2)CC1 (centres unmarked),-73.7%
5,O=C(Nc1ccccc1)C1CCCN(C(=O)c2ccc(Cl)cc2)C1 (centres unmarked),-9.92%
6,Cc1nc(Nc2ccc(C(=O)O)cc2)nc(Nc2ccc(C(=O)O)cc2)c1[N+](=O)[O-],15.3%
7,COC(=O)c1ccc(/C=N/Nc2nc3ccccc3[nH]2)cc1,11.4%
8,O=C(Nc1cc(Cl)ccc1N1CCOCC1)c1cccnc1Cl,1.8%
9,Cc1ccc(NC(=S)N(CCN(C)C)Cc2cccs2)cc1,-19.3%
10,O=[N+]([O-])c1ccccc1-c1cc(-c2ccccc2)cc(-c2ccccc2)[n+]1Cc1ccccc1Cl.[O-][Cl+3]([O-])([O-])[O-],-78.7%
11,CN1CCN(c2ccc(S(=O)(=O)N3CCCCC3)cc2NC(=O)CSCc2ccccc2)CC1,-20.5%
12,CC[n+]1c(/C=C/c2ccc(OC)c(OC)c2)ccc2ccccc21.[I-],23.5%
13,Nc1nc2n(n1)C(c1cccs1)CC(c1ccc(Br)cc1)N2 (centres unmarked),-57.5%
14,Cc1c(Br)c([N+](=O)[O-])nn1CCCC(=O)NC(C)c1ccccc1 (centres unmarked),-16.2%
15,Cc1ccc(NC(=O)C(C)Sc2nnc(C3CC3)n2C2CC2)cc1S(=O)(=O)N1CCOCC1 (centres unmarked),-51%
16,O=C(NC1CCN(Cc2ccccc2)CC1)c1ccc(CS(=O)c2ccc(F)cc2)o1 (centres unmarked),-22.4%
17,COc1cccc2c(=O)c3c([nH]c12)OC(C)(C)C3,13%
18,NC(=O)c1ccc(NC(=O)CNCc2ccccc2Cl)cc1,8.82%
19,CN(C(=O)/C=C/c1ccc(F)cc1)C1CCCCC1,-22.6%
20,O=c1nccc(Nc2ccccc2)[nH]1,16.4%
21,CCN(C(=O)CSc1nc2cc(Cl)ccc2c(=O)n1Cc1ccco1)C1CCS(=O)(=O)C1 (centres unmarked),-74.7%

row,Structure (SMILES),"hERG current change (%, negative = inhibition) at 10uM"
1,C=C1C[C@H]2[C@@H]3C=C(C)C4=CC(=O)CC[C@]4(C)[C@H]3CC[C@]2(C)[C@@]1(OC(C)=O)C(C)=O,-21.2%
2,Cc1cc(CN2CCCC(CO)(Cc3cccc(Cl)c3)C2)n[nH]1 (centres unmarked),-43.2%
3,CC1(C)CC(=O)c2cc(C(=O)NC3CCSC3=O)c(=O)n(-c3ccccc3)c2C1 (centres unmarked),-0.214%
4,COc1ccc(-c2nc(CC(=O)O)cs2)cc1,6.7%
5,COc1cc(/C=C/C(=O)Nc2ccccc2C(F)(F)F)cc(OC)c1OC,-5.76%
6,O=C(COc1cccc(-n2cnnn2)c1)Nc1ccccc1,-26.4%
7,CC(C)=CCN1CCN(Cc2cc(F)ccc2-n2nc(C)cc2C)CC1CCO (centres unmarked),-25%
8,Cc1ccc(S(=O)(=O)N(CC(=O)NCC2CCCO2)Cc2ccc(F)cc2)cc1 (centres unmarked),-10.6%
9,CC(C)Cc1cc(CN2CCC(CO)(Cc3ccccc3)CC2)[nH]n1,-71.6%
10,O=C(O)CCc1nnc2n(Cc3ccc(F)cc3)c(=O)c3ccccc3n12,6.3%
11,CC(Oc1ccc(Cl)cc1Cl)C(=O)Nc1ncccn1 (centres unmarked),-2.67%
12,Cc1cc(C)cc(NC(=O)N2CCC(C(=O)c3ccc(F)cc3)CC2)c1,-77.7%
13,Cc1cc(C)c(S(=O)(=O)Nc2ccc(OCC(=O)O)cc2)c(C)c1,6.93%
14,O=C(CNC(=O)Cc1ccccc1)N=Nc1c(O)[nH]c2ccc(Br)cc12,24.7%
15,Cc1cc(C)n(-c2ncc(-c3ccccc3)nn2)n1,-36.4%
16,Cc1cc(-n2nc3ccccc3n2)c(O)c([N+](=O)[O-])c1,6.11%
17,COc1ccc(NS(=O)(=O)c2cccc(C(=O)N3CCCC3)c2)cc1,2.23%
18,Cc1ccc2nc3c(cc(C#N)c(=N)n3Cc3cccnc3)c(=O)n2c1,-60.4%
19,O=C1NC(c2ccc(-c3ccccc3[N+](=O)[O-])o2)C(C(=O)c2ccc(Cl)cc2)C(O)(C(F)(F)F)N1 (centres unmarked),2.13%
20,CCOC(=O)C1CCN(C(=O)CN(c2ccc(OC)c(OC)c2)S(=O)(=O)c2ccccc2)CC1,-14.7%
21,Cc1c(CN2CCN(CC(C)(C)C)C(CCO)C2)[nH]c2ccccc12 (centres unmarked),12.2%

row,Structure (SMILES),"hERG current change (%, negative = inhibition) at 10uM"
1,CCC(=O)Nc1ncc2c(n1)CC(c1ccco1)CC2=O (centres unmarked),7.92%
2,Br.N=c1n(CC(=O)c2ccc([N+](=O)[O-])cc2)c2ccccc2n1Cc1ccccc1Cl,-23.6%
3,COc1ccccc1/C=C1\SC(=O)N(CC(=O)NCCCn2ccnc2)C1=O,-3.76%
4,CC(=O)N1N=C2C3CCN(CC3)C2C1c1ccc(Br)cc1 (centres unmarked),4.62%
5,CC1CCCN(C(=O)CSc2nnc(-c3cccnc3)n2C2CCCCC2)C1 (centres unmarked),-13.4%
6,Cc1cccc(N2CCN(C(=O)c3cc4c(=O)n(C)c5ccccc5c4n3C)CC2C)c1 (centres unmarked),-16%
7,CCOc1ccc(Nc2nc(NCC3CCCO3)c3ccccc3n2)cc1.Cl (centres unmarked),-72.3%
8,CN(C)CCCO/N=C(\c1ccccc1)c1ccncc1.O=C([O-])C(=O)[O-],5.25%
9,CCc1noc(C)c1C(=O)NNC(=O)c1ccccc1F,21%
10,O=C1OC(c2ccc3c(c2)OCO3)N(C(=O)c2ccc(Cl)c(Cl)c2)c2ccccc21 (centres unmarked),15.1%
11,CCOC(=O)c1ccc(NC(=O)CN2C(=O)C(C)SC(C)C2=O)cc1 (centres unmarked),8.95%
12,Cc1ccc(C(=O)NCCc2ccc(S(N)(=O)=O)cc2)o1,16.1%
13,CCNC(=O)CSc1nnc(-c2cccc(S(=O)(=O)N(CC)CC)c2)n1CCc1ccccc1,-9.82%
14,Br.CCCCCCCCCCn1ccc(=N)cc1,-72.9%
15,N=c1c2c(ncn1Cc1ccco1)Oc1ccc3ccccc3c1C2c1ccccc1 (centres unmarked),-6.08%
16,CCC(C)c1ccc(OCCN2CCCC2)cc1 (centres unmarked),-15.4%
17,COCCN(CCOC)C(=O)COC(=O)c1ccc(Cl)c(S(=O)(=O)N(C)c2ccccc2)c1,-48.4%
18,Brc1ccc(OCCCOc2cccc3cccnc23)cc1,6.35%
19,CC(C)C(=O)N(Cc1ccc2c(c1)OCO2)Cc1ccccn1.Cl,-7.53%
20,C=CCN=C1CC(C)(C)CC(=O)/C1=C(\O)CCCN1C(=O)c2ccccc2C1=O,-23.5%
